Measured values taken from PubChem BioAssay AID488815 (Broad Institute, 2010).
Entries with a potency or affinity are not part of this list. Results filed as inconclusive are left out. The rule behind the calls is not given here.

Biological target: CAAX prenyl protease 1 (Saccharomyces cerevisiae (strain ATCC 204508 / S288c)) (UniProt P47154)
Assay: Ste24 protease inhibitors, dose response, biochemical, S. cerevisiae, plate reader, cherry-pick (AID 488815);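 note: 0% = neutral control wells and -100% = no enzyme wells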
Conditions: yeast Ste24 protease activity; series mostly up to 10 µM; activity change, negative = inhibition: at the top concentration

CAAX prenyl protease 1 (Saccharomyces cerevisiae (strain ATCC 204508 / S288c)), sequence (P47154 whole entry, looked up): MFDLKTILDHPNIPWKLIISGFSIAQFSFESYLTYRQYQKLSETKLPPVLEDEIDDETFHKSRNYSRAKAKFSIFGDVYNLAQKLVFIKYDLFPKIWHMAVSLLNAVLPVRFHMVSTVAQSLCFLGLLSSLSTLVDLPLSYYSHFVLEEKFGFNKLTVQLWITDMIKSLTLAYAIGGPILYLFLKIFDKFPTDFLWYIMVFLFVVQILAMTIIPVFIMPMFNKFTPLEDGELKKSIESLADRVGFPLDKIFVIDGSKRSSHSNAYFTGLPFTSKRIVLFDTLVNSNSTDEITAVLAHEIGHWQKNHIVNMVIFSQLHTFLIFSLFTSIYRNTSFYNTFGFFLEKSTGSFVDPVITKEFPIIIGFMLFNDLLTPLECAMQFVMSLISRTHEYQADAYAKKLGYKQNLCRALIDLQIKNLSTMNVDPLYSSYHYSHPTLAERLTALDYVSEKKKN

Activity change, negative = inhibition, inactive:
Cc1ccccc1OC(C)C(=O)N1CCC(Cc2ccccc2)CC1 (stereo not given) 22.5%
CCC(COC)NC(=O)CCc1nnc(Cc2cccc(C(F)(F)F)c2)o1 (stereo not given) 25.7%
Nc1nnnn1/N=C/c1ccccc1OCc1ccc(Cl)cc1Cl 15.2%
c1ccc(CNc2nc(N3CCN(Cc4ccccc4)CC3)nc3ccccc23)cc1 22%
COc1cccc2sc3ccc(C#CC4(O)CCCCC4)cc3c(=O)c12 17.2%
COc1ccc(C)cc1NC(=O)CCC(=O)Nc1ccc2nc(N3CCN(C)CC3)cc(C)c2c1 -16.4%
COc1ccc(Cc2nc3ccc(C(=O)N4CCCC4)cc3o2)cc1 7.28%
CC(C)C(=O)Nc1cccc(NC(=S)NC(=O)C(c2ccccc2)c2ccccc2)c1 0.694%
O=C1C(Cc2c[nH]c3ccccc23)NC(=S)N1Cc1ccccc1 (stereo not given) 9.65%
Cc1nc(N2CCOCC2)c2cc(-c3ccccc3)sc2n1 12.8%
Nc1c(C(=O)Nc2cccc(C(=O)O)c2)sc2nc3c(cc12)CCCC3 -6.49%
CN1CCN(Cc2c(C(=O)N/N=C/c3cccc(Br)c3)nnn2-c2nonc2N)CC1 13.2%
O=C1CN(C(=O)NCC(=O)N2CCCC2)c2ccccc2N1 10%
N#Cc1c(OCC(=O)c2ccccc2)nc2c(c1-c1ccco1)CCc1ccccc1-2 16.6%
CCCCn1c(=O)[nH]c(=O)c2c1nc(-c1ccc(OC)c(Br)c1)n2CC(C)C 23.6%
CN(C)CC(C)(C)CNC(=S)NCc1ccc2c(c1)OCO2 19.4%
Cc1cccc(-c2nnc(SCc3ccc(C#N)cc3)n2Cc2ccco2)c1 11.9%
O=C(CN1CCC(NC(=O)c2ccc(Br)cc2)CC1)NCc1cccs1 13.2%
CCCCOc1ccc(Cc2c(COCC)[nH]c(=S)[nH]c2=O)cc1 40.5%
Cc1ccc2nc(N(CCN(C)C)C(=O)c3ccc4ccccc4c3)sc2c1 34.5%
O=C(COC(=O)c1ccc(S(=O)(=O)N2CCCC2)cc1)NCc1ccccc1 33.6%
O=C(CCNC(=O)N1CC(=O)Nc2ccccc21)NCCc1cccc(F)c1 28.2%
CC(C)(C)C(=O)C[n+]1ccc(C(N)=O)cc1 -13.2%
COc1ccc(C(C(=O)NC2CCCCC2)N(C(=O)c2snc(C(N)=O)c2N)c2ccc(OC)cc2OC)cc1 (stereo not given) -15%
Cc1cccc(NS(=O)(=O)c2ccc(C)c(C(=O)OCC(=O)Nc3cc(C)on3)c2)c1 6.86%
CCCCNC(=S)NNC(=O)CCn1cc(C)cn1 35.5%
COc1cc2c(cc1OC)C(C)N(C(=O)c1cc3c(=O)oc4ccc(C)cc4c3s1)CC2 (stereo not given) 15.4%
CCOC(=O)c1ccc(NC(=O)N2CCN(Cc3ccccc3)CC2)cc1 11.5%
CC1(c2ccc(OCC#N)cc2)C=C(c2ccc(OCC#N)cc2)n2nc(C(F)(F)F)nc2N1 (stereo not given) -3.89%
COc1ccc(C(=O)/C=C/c2ccc(OC)cc2OC)c(O)c1 22.4%
Cc1ccc(S(=O)(=O)CC(=O)N2CCN(c3ccccc3F)CC2)cc1 21.3%
CC1CCc2c(sc(NC(=O)COC(=O)c3ccccc3NCc3ccco3)c2C#N)C1 (stereo not given) -174%
Cc1ccc(/C=N/NC(=O)c2nnn(-c3nonc3N)c2C(C)C)o1 12.8%
CCO[C@@H]1OC(C(=O)N2CCN(Cc3ccccc3)CC2)=C[C@H](c2ccccc2)[C@H]1CCCO 20.8%
CN(C(=O)COC(=O)c1cc([N+](=O)[O-])ccc1Sc1ccccc1)C1CCS(=O)(=O)C1 (stereo not given) 25.6%
O=C(c1cc(-c2ccccc2)nc2ccccc12)N1CCN(c2ccccn2)CC1 15.8%
COc1ccc2[nH]c(C(=O)NCCCn3ccnc3)cc2c1 40.5%
CN1C(=O)/C(=C/c2cccc(Cl)c2)Sc2ccc(C(=O)N3CCOCC3)cc21 31.2%
COc1ccccc1NC(=O)CN(c1ccc(C23CC4CC(CC(C4)C2)C3)cc1)S(C)(=O)=O 4.28%
CSc1ccc(C(=O)C2CCCN(C(=O)c3cccnc3SC)C2)cc1 (stereo not given) 16.5%
